{"source": "PubChem BioAssay AID1986", "about": "(Sanford-Burnham Center for Chemical Genomics, 2009)", "test": "inhibitors of HIV fusion peptide binding, primary screen, biochemical, uHTS, fluorescence dequenching (AID 1986)", "conditions": "cell-free peptide binding, 30 min, stronger effect = higher value", "key": {"[1]": {"conditions": "measured here: repeat confirmation average inhibition, at 18.6 µM"}}, "note": "The campaign covered roughly 290,000 compounds. About 890 (0.31%) were called active. Cut-off read from the data, not from the text of the source: active = inhibition mostly above about 52% (no sharp cut-off); inactive = mostly below about 76%. Only a selection was taken, and actives are over-represented in it overall."}
{"compound": "COc1ccccc1NC(=O)c1nn(-c2ccc(F)c(F)c2)ccc1=O", "values": [{"measurement": "inhibition", "setting": "at 20 µM", "result": "-0.5% (inactive)"}]}
{"compound": "O=C(NCCCc1ccccc1)[C@@H]1Cc2ccccc2CN1", "values": [{"measurement": "inhibition", "setting": "at 20 µM", "result": "-0.5% (inactive)"}]}
{"compound": "CC(C)CNC(=S)N(CCN(C)C)Cc1cc2cc3c(cc2[nH]c1=O)OCO3", "values": [{"measurement": "inhibition", "setting": "at 20 µM", "result": "-2.4% (inactive)"}]}
{"compound": "Cc1c(OC(C)C(=O)NCCCN2CCCC2=O)ccc2c3c(c(=O)oc12)CCCC3", "note": "(stereo not given)", "values": [{"measurement": "inhibition", "setting": "at 20 µM", "result": "-2.1% (inactive)"}]}
{"compound": "N#C/C(=C\\c1ccco1)c1nc2ccccc2s1", "values": [{"measurement": "inhibition", "setting": "at 20 µM", "result": "146% (inactive)"}]}
{"compound": "COc1ccc(NS(=O)(=O)c2cccc(C(=O)Nc3ccccc3C(=O)O)c2)cc1", "values": [{"measurement": "inhibition", "setting": "at 20 µM", "result": "19.7% (inactive)"}]}
{"compound": "CC(C)N1CCc2c(sc(NC(=S)NC(=O)c3ccccc3)c2C#N)C1", "values": [{"measurement": "inhibition", "setting": "at 20 µM", "result": "81% (active)"}]}
{"compound": "CCOC(=O)c1ccc(N=Nc2c(C)c(C#N)c(O)[nH]c2=O)cc1", "values": [{"measurement": "inhibition", "setting": "at 20 µM", "result": "4.3% (inactive)"}]}
{"compound": "COc1cc(OC)c(OC)cc1CN1CCN(C(=O)CC(C)C)CC1", "values": [{"measurement": "inhibition", "setting": "at 20 µM", "result": "-0.6% (inactive)"}]}
{"compound": "COc1ccc(CC(NC(C)=O)C(=O)N2CCN(C(=O)N(C(C)C)C(C)C)CC2)cc1", "note": "(stereo not given)", "values": [{"measurement": "inhibition", "setting": "at 20 µM", "result": "-0.1% (inactive)"}]}
{"compound": "COCCNC(=S)N1CCN(c2cccc(C(F)(F)F)c2)CC1", "values": [{"measurement": "inhibition", "setting": "at 20 µM", "result": "-0.5% (inactive)"}]}
{"compound": "COc1ccc(CNC(=O)Oc2ccccc2)cc1Cl", "values": [{"measurement": "inhibition", "setting": "at 20 µM", "result": "-0.6% (inactive)"}]}
{"compound": "COc1ccc(N=Nc2n(C)c3ccccc3[n+]2C)cc1", "values": [{"measurement": "inhibition", "setting": "at 20 µM", "result": "79.3% (active)"}]}
{"compound": "O=C(O)COc1ccccc1C(Nc1cccnc1)c1cc(Cl)c2cccnc2c1O", "note": "(stereo not given)", "values": [{"measurement": "inhibition", "setting": "at 20 µM", "result": "77.6% (active)"}]}
{"compound": "CCN1C(=O)/C(=C/N2CCc3ccccc32)SC1=S", "values": [{"measurement": "inhibition", "setting": "at 20 µM", "result": "112% (active)"}, {"measurement": "inhibition", "setting": "[1]", "result": 63, "unit": "%"}]}
{"compound": "Cc1ccc(NC(=O)COC(=O)Cn2cnc3c2c(=O)n(C)c(=O)n3C)c(Cl)c1", "values": [{"measurement": "inhibition", "setting": "at 20 µM", "result": "1.4% (inactive)"}]}
{"compound": "S=C1NC(c2ccccc2)=CC(c2ccccc2)N1", "note": "(stereo not given)", "values": [{"measurement": "inhibition", "setting": "at 20 µM", "result": "-0.8% (inactive)"}]}
{"compound": "Cc1ccccc1-c1cc(=O)c2c(O)cccc2o1", "values": [{"measurement": "inhibition", "setting": "at 20 µM", "result": "-1.7% (inactive)"}]}
{"compound": "O=C(Nc1ccccc1)c1ccc(NCCc2ccccc2)c([N+](=O)[O-])c1", "values": [{"measurement": "inhibition", "setting": "at 20 µM", "result": "147% (inactive)"}]}
{"compound": "CCCOc1cc(C)c(S(=O)(=O)n2ccc(C)n2)cc1C", "values": [{"measurement": "inhibition", "setting": "at 20 µM", "result": "1% (inactive)"}]}
{"compound": "N#C/C(=C\\c1ccc(-c2ccc(F)cc2)o1)C(=O)Nc1nc(-c2cccs2)cs1", "values": [{"measurement": "inhibition", "setting": "at 20 µM", "result": "14.4% (inactive)"}]}
{"compound": "O=C(O)CN1C(=O)/C(=C/c2ccc(SCc3ccccc3)o2)SC1=S", "values": [{"measurement": "inhibition", "setting": "at 20 µM", "result": "73.1% (active)"}, {"measurement": "inhibition", "setting": "[1]", "result": 105, "unit": "%"}]}
{"compound": "C#CCSc1nc(-c2ccccc2)cc(C(F)(F)F)c1C#N", "values": [{"measurement": "inhibition", "setting": "at 20 µM", "result": "-0.2% (inactive)"}]}
{"compound": "COc1cc(C(=O)NCC(=O)N/N=C(/C)c2cccs2)cc(OC)c1OC", "values": [{"measurement": "inhibition", "setting": "at 20 µM", "result": "-1.2% (inactive)"}]}
{"compound": "CC(C)CSC1=NSC2=NC(=O)/C(=C\\c3ccccc3)C(=N)N12", "values": [{"measurement": "inhibition", "setting": "at 20 µM", "result": "46.5% (inactive)"}]}
{"compound": "O=C(O)CC(C(=O)O)N1C(=O)/C(=C/C=C/c2ccco2)SC1=S", "note": "(stereo not given)", "values": [{"measurement": "inhibition", "setting": "at 20 µM", "result": "65.6% (inactive)"}, {"measurement": "inhibition", "setting": "[1]", "result": 23.1, "unit": "%"}]}
{"compound": "CCOC(=O)c1ccc(N2C(=O)c3n[nH]c(-c4ccco4)c3C2c2cccc([N+](=O)[O-])c2)cc1", "note": "(stereo not given)", "values": [{"measurement": "inhibition", "setting": "at 20 µM", "result": "14.6% (inactive)"}]}
{"compound": "CCN(CC)c1ccc(/C=C/c2nc3ccccc3s2)cc1", "values": [{"measurement": "inhibition", "setting": "at 20 µM", "result": "53% (active)"}]}
{"compound": "Cc1ccc(/C=N/NC(=O)c2ccccc2OCc2cccc(Br)c2)o1", "values": [{"measurement": "inhibition", "setting": "at 20 µM", "result": "-2.8% (inactive)"}]}
{"compound": "COC(=O)c1sccc1NC(=O)Nc1ccc(OC)cc1", "values": [{"measurement": "inhibition", "setting": "at 20 µM", "result": "1.8% (inactive)"}]}
{"compound": "O=C(O)C1Nc2c(C(F)(F)F)ccc(Cl)c2C2C=CCC12", "note": "(stereo not given)", "values": [{"measurement": "inhibition", "setting": "at 20 µM", "result": "37.7% (inactive)"}]}
{"compound": "CCN1C(=O)/C(=C\\N2CCCc3ccccc32)SC1=S", "values": [{"measurement": "inhibition", "setting": "at 20 µM", "result": "3.7% (inactive)"}]}
{"compound": "O=C(CCN1C(=O)c2ccc([N+](=O)[O-])cc2C1=O)Nc1nccs1", "values": [{"measurement": "inhibition", "setting": "at 20 µM", "result": "-0.3% (inactive)"}]}
{"compound": "Nc1nnc(CC(=O)N/N=C/c2cc([N+](=O)[O-])cc(Br)c2O)s1", "values": [{"measurement": "inhibition", "setting": "at 20 µM", "result": "61.2% (active)"}]}
{"compound": "CCOC(=O)c1oc2ccccc2c1NC(=O)C1CCCCC1", "values": [{"measurement": "inhibition", "setting": "at 20 µM", "result": "2.3% (inactive)"}]}
{"compound": "COc1ccc2c(/C=C/c3cc[n+](C)cc3)c[nH]c2c1", "values": [{"measurement": "inhibition", "setting": "at 20 µM", "result": "6.5% (inactive)"}]}
{"compound": "CC1CCN(Cc2c(O)ccc3c2O/C(=C\\c2ccco2)C3=O)CC1", "values": [{"measurement": "inhibition", "setting": "at 20 µM", "result": "56.7% (active)"}, {"measurement": "inhibition", "setting": "[1]", "result": 90.4, "unit": "%"}]}
{"compound": "COc1c2ccccc2c(OC)c2ccccc12", "values": [{"measurement": "inhibition", "setting": "at 20 µM", "result": "1.5% (inactive)"}]}
{"compound": "CCc1oc2ccccc2c1C(=O)c1cc(Br)c(O)c(Br)c1", "values": [{"measurement": "inhibition", "setting": "at 20 µM", "result": "57.5% (active)"}, {"measurement": "inhibition", "setting": "[1]", "result": 71.4, "unit": "%"}]}
{"compound": "c1ccc(-c2csc(-c3ccncc3)n2)cc1", "values": [{"measurement": "inhibition", "setting": "at 20 µM", "result": "0.1% (inactive)"}]}
{"compound": "CSc1cccc(NC(=O)c2nnn(Cc3ccccc3)c2N)c1", "values": [{"measurement": "inhibition", "setting": "at 20 µM", "result": "-1.1% (inactive)"}]}
{"compound": "CCOC(=O)c1cc(-c2cccs2)nc2c1c(C)nn2-c1ccccn1", "values": [{"measurement": "inhibition", "setting": "at 20 µM", "result": "-2.7% (inactive)"}]}
{"compound": "CCS(=O)(=O)C1=NN2C(=N)/C(=C\\c3ccc(OS(=O)(=O)c4ccccc4)cc3)C(=O)N=C2S1", "values": [{"measurement": "inhibition", "setting": "at 20 µM", "result": "39.1% (inactive)"}]}
{"compound": "CC(=O)Nc1c(-c2cc(=O)oc3cc(C)ccc23)oc2ccccc12", "values": [{"measurement": "inhibition", "setting": "at 20 µM", "result": "-0.7% (inactive)"}]}
{"compound": "CCCCCCCNC(=O)C1(CC2CC(c3ccc(Cl)cc3)=NO2)CCN(C(=O)OC(C)(C)C)CC1", "note": "(stereo not given)", "values": [{"measurement": "inhibition", "setting": "at 20 µM", "result": "0.6% (inactive)"}]}
{"compound": "COC(=O)c1ccccc1NC(=O)c1ccc2c(c1)OCCCO2", "values": [{"measurement": "inhibition", "setting": "at 20 µM", "result": "-0.4% (inactive)"}]}
{"compound": "CCC(=O)Nc1ccc(-c2nnc(SCc3ccc(C(=O)Nc4nccs4)cc3)n2CC)cc1", "values": [{"measurement": "inhibition", "setting": "at 20 µM", "result": "-0.6% (inactive)"}]}
{"compound": "COc1cccc2c(=O)c(C(=O)O)c[nH]c12", "values": [{"measurement": "inhibition", "setting": "at 20 µM", "result": "2% (inactive)"}]}
{"compound": "CN1CCN(/N=C/c2ccc(-c3ccccc3)cc2)CC1", "values": [{"measurement": "inhibition", "setting": "at 20 µM", "result": "0% (inactive)"}]}
{"compound": "O=C(OCCN1C(=O)c2cccc3c(N4CCOCC4)ccc(c23)C1=O)c1ccc(Cl)cc1Cl", "values": [{"measurement": "inhibition", "setting": "at 20 µM", "result": "151% (inactive)"}]}
{"compound": "O=C(O)C(c1ccccc1)N1C(=O)/C(=C\\c2ccc(-c3cccc(Cl)c3)o2)SC1=S", "note": "(stereo not given)", "values": [{"measurement": "inhibition", "setting": "at 20 µM", "result": "91.2% (active)"}, {"measurement": "inhibition", "setting": "[1]", "result": 120, "unit": "%"}]}
{"compound": "CCOC(=O)c1c(-c2ccc(C)cc2)csc1NC(=O)/C(C#N)=C/c1ccc(O)c(OC)c1", "values": [{"measurement": "inhibition", "setting": "at 20 µM", "result": "95% (inactive)"}, {"measurement": "inhibition", "setting": "[1]", "result": 7.7, "unit": "%"}]}
{"compound": "CCCCc1ccc(S(=O)(=O)N2CCN(C(=O)c3ccco3)CC2)cc1", "values": [{"measurement": "inhibition", "setting": "at 20 µM", "result": "2% (inactive)"}]}
{"compound": "COc1ccc(OC)c(-c2c3cc(O)c(=O)cc-3oc3cc(O)c(O)cc23)c1", "values": [{"measurement": "inhibition", "setting": "at 20 µM", "result": "122% (active)"}]}
{"compound": "COc1cc(NC(=O)C2CC(c3c(F)cccc3Cl)=NO2)cc(OC)c1OC", "note": "(stereo not given)", "values": [{"measurement": "inhibition", "setting": "at 20 µM", "result": "0% (inactive)"}]}
{"compound": "CCN(CC)c1ccc(/C=C2/C(=O)ON=C2C)cc1", "values": [{"measurement": "inhibition", "setting": "at 20 µM", "result": "100% (active)"}]}
{"compound": "COc1ccccc1CC(=O)Nc1cccc2c1CCCC2", "values": [{"measurement": "inhibition", "setting": "at 20 µM", "result": "-2.5% (inactive)"}]}
{"compound": "Cc1ccc(C)c2[nH]c(=O)c(CN(Cc3cccs3)C(=S)NCc3ccco3)cc12", "values": [{"measurement": "inhibition", "setting": "at 20 µM", "result": "16.7% (inactive)"}]}
{"compound": "Cc1ccc(N=C2NC(=O)/C(=C\\c3cccs3)S2)cc1C", "values": [{"measurement": "inhibition", "setting": "at 20 µM", "result": "1.6% (inactive)"}]}
{"compound": "COc1ccc(CCNC(=O)C2CCC(=O)N(CC3CCCCC3)C2)cc1", "note": "(stereo not given)", "values": [{"measurement": "inhibition", "setting": "at 20 µM", "result": "0.4% (inactive)"}]}
{"compound": "O=C(O)CCNc1cc(N2CCN(C(=O)c3ccco3)CC2)c2noc3c2c1C(=O)c1ccccc1-3", "values": [{"measurement": "inhibition", "setting": "at 20 µM", "result": "54.7% (active)"}]}
{"compound": "CC(C)(C)c1ccc(-c2nnc3sc(-c4ccncc4)nn23)cc1", "values": [{"measurement": "inhibition", "setting": "at 20 µM", "result": "-2.8% (inactive)"}]}
{"compound": "Cc1sc2nc3c(SC(C)C(=O)O)cc(C(=O)c4ccccc4O)cn3c(=O)c2c1C", "note": "(stereo not given)", "values": [{"measurement": "inhibition", "setting": "at 20 µM", "result": "20.4% (inactive)"}]}
